Assay outcomes (PubChem BioAssay)
Hits are enriched below; roughly 27% of the tested compounds scored in any of these assays.
CYP2C9 act: increases human cytochrome P450 2C9 activity. recombinant CYP2C9, luciferin-H conversion, luminescence; active compounds read high; factor 1 = untreated enzyme, 0 = blocked. activation factor at 5 µM. actives 1.4% (n = 96,000);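 active means activation factor of 2 or more for CYP2C9 at a 5 µM dose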;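 further: 0 = sulfaphenazole-blocked wells and 1 = vehicle-only wells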
Target sequence (P11712 whole entry, looked up): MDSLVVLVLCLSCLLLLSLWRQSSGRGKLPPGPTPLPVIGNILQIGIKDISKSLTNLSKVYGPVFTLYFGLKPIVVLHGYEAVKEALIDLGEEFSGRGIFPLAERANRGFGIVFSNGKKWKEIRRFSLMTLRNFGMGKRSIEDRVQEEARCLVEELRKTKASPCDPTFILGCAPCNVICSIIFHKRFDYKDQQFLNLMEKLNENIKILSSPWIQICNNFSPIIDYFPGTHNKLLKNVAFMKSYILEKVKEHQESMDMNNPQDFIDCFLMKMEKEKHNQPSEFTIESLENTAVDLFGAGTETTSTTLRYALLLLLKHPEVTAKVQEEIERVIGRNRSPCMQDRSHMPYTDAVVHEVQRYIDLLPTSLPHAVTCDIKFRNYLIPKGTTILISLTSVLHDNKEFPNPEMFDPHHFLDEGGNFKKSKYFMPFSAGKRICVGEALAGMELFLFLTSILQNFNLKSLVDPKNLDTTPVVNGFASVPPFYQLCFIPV
CYP2C19 inh: inhibitors of human CYP2C19. AID 778. P33261. inhibition, % at 5 µM. CYP2C19 Supersomes, luciferin-H EGE luminescence, 30 min. actives 21% (n = 96,000);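 active means CYP2C19 inhibition above a set limit at 5 µM in the primary screen, cut at about 50% in these data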;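 further: plate controls were negative control wells for no effect and 2.5 mM tranylcypromine positive control for full effect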
CYP2C19 act: cytochrome P450 2C19 (human) activation; activation factor at 5 µM; recombinant CYP2C19, luciferin-H EGE luminescence; active compounds read high; 0 = fully inhibited enzyme, 1 = untreated enzyme; P33261; AID 1025; 96,000 tested, under 10 active;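 active means activation factor of at least 2 at 5 µM in the primary screen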;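 further: 0 = wells with 2.5 mM tranylcypromine and 1 = vehicle-only wells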
CYP2C9 inh: human CYP2C9 inhibition; P11712; CYP2C9 Supersomes, luciferin-H conversion, luminescence; inhibition, % at 5 µM; actives 20% (n = 96,000); AID 777;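 active means blocking of liver enzyme CYP2C9 beyond about 50% at 5 µM, limit read from the data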
Cav32 inh: blocks human Cav3.2 T-type calcium channel; O95180; Cav3.2-expressing cells, Fluo-4 calcium fluorescence FDSS; active compounds read low; B-score at 10 µM; actives 4% (n = 100,000); AID 449739;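 active means single-dose well whose peak fluorescence ratio is a statistical outlier from its plate by either plate-standardised score or position-corrected B-score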
Starred values were filed as active, the others as inactive; . = no result given.

SMILES | CYP2C9 act | CYP2C19 inh | CYP2C19 act | CYP2C9 inh | Cav32 inh
COc1ccc(S(=O)(=O)N2CCN(c3ccc(C)cc3C)CC2)cc1OC | 0.5 | 46 | 0.5 | 52* | -6*
Cc1oc(-c2ccccc2F)nc1CS(=O)CC(=O)NCc1cccs1 (centres undefined) | 0.4 | 53* | 0.5 | 63* | 0.11
COc1ccc(-c2cc(C(F)(F)F)nc(SCC(=O)N3CC(C)OC(C)C3)n2)cc1OC (centres undefined) | . | . | . | . | 0.52
Cc1sc(NC(=O)c2ccc(OCC(C)C)cc2)c(C(N)=O)c1-c1ccc(Cl)cc1Cl | 0.3 | 12 | 0.9 | 68* | -0.17
CCOC(=O)C1C(=O)CC(C)(O)C(C(=O)OCC)C1c1cccc(OC)c1 (centres undefined) | 1.1 | -6 | 1.1 | -6 | -0.63
C=CCn1c(SCC(=O)Nc2ccccc2OC)nnc1-c1ccco1 | 0.9 | 54* | 0.5 | 10 | 0.057
Cc1cc(C)n(-c2nc3c(c(=O)[nH]c(=O)n3C)n2CC(O)COc2ccccc2C)n1 (centres undefined) | 0.8 | 74* | 0.3 | 19 | -0.026
O=C(CSCc1c(Cl)cccc1Cl)NCC1CCCO1 (centres undefined) | 1.5 | 7 | 0.9 | -54 | -0.73
O=S(=O)(c1ccc(N2CCN(CCO)CC2)nc1)N1CCCCC1 | . | . | . | . | 0.59
CCCCC(=O)NCCNC(=O)c1cc(OCC(F)(F)F)ccc1OCC(F)(F)F | 0.7 | 12 | 0.9 | 25 | -0.076
CCOC(=O)CC(=O)CSc1nc2c(cc1C#N)CCCCC2 | 0.3 | 47 | 0.5 | 66* | 0.0018
N#CCn1nnc(-c2ccc3c(c2)OCO3)n1 | 0.8 | 67* | 0.3 | 21 | .
Cc1ccc(C)c(NC(=O)CCn2nc(C)cc2C)c1 | 1.2 | 11 | 0.9 | -16 | .
N#CCN1CCN(CCC(=O)Nc2ccc(OCc3ccccc3)cc2)CC1 | 0.9 | 8 | 0.9 | 6 | 1.4
Cc1ccc(N(CC(=O)Nc2ccccc2C(=O)N2CCOCC2)S(C)(=O)=O)cc1 | . | . | . | . | 0.37
Nc1cccc(-c2nc3ccc(N)cc3s2)c1 | 0.4 | 80* | 0.2 | 58* | -0.1
CCN(CC)S(=O)(=O)c1ccc(C(=O)N2CCN=C2SCc2cccnc2)cc1 | 0.5 | 38 | 0.6 | 48 | 1.1
CCOC(=O)CC(=O)CSc1nc(N)c(C#N)c(-c2ccc(Cl)cc2)c1C#N | 0.4 | 84* | 0.2 | 62* | 0.53
O=C1CC(c2ccccc2)Cc2nc(NCc3ccco3)ncc21 (centres undefined) | 0.5 | 45 | 0.5 | 51* | .
CCOC(=O)C1=C(C)NC2=C(C(=O)CCC2)C1c1ccc(N(C)C)cc1 (centres undefined) | 0.7 | 31 | 0.7 | 29 | -0.017
O=C(Oc1ccc2c(=O)c(Cl)coc2c1)c1ccncc1 | 0.2 | 75* | 0.3 | 77* | -0.58
CCCc1c(C)[nH]c2ccccc2c1=O | 3.2* | -6 | 1.1 | -224 | 0.54
Cc1ccc(C)c(CN2CCCNC2=O)c1 | . | . | . | . | 0.77
O=c1[nH]c2cc3c(cc2cc1C(c1nnnn1CC1CCCO1)N1CCCCCC1)OCCO3 (centres undefined) | 0.2 | 7 | 0.9 | 79* | 0.033
Cc1ccc(OCC(=O)N(Cc2ccc(N(C)C)cc2)C2CCS(=O)(=O)C2)cc1 (centres undefined) | 0.3 | 54* | 0.5 | 68* | 0.16
SMILES | CYP2C9 act | CYP2C19 inh | CYP2C19 act | CYP2C9 inh | Cav32 inh
CN(C)c1cccc(C(=O)n2cc(C(=O)c3cc(F)ccc3O)cn2)c1 | 1.1 | 35 | 0.7 | -8 | -3.9*
CCOc1ccc(S(=O)(=O)N(CC(N)=O)c2ccc(C)cc2)cc1 | 0.6 | 71* | 0.3 | 41 | 1.1
Cc1ccc(S(=O)(=O)Nc2nc3ccccc3nc2N2CCN(c3ccccc3F)CC2)cc1 | 0 | 30 | 0.7 | 100* | -3.6*
Cc1csc(NC(=O)CCSCCc2ccccn2)n1 | 0.6 | 61* | 0.4 | 41 | 0.64
CCOc1nc(NCc2ccco2)nc(Nc2ccc(OC)cc2)n1 | 0.6 | 32 | 0.7 | 35 | -1.9
COc1cccc(-c2nc(NC(C)(C)C)c3ccccc3n2)c1O | 0.2 | 31 | 0.7 | 84* | 0.49
CCc1nc2c(nnn2Cc2ccc(F)cc2)c(=O)[nH]1 | 0.9 | 88* | 0.1 | 10 | .
COc1cccc(-c2noc(N)c2C#N)c1 | 0.9 | 10 | 0.9 | 11 | 0.63
CC(O)C(=O)NCCOCCOCCNC(=O)C(C)O (centres undefined) | 0.6 | 66* | 0.3 | 44 | 0.35
CCn1c2ccccc2c2nnc(SCc3ccc(C(=O)OC)o3)nc21 | 0.8 | 48 | 0.5 | 22 | -0.43
CCOC(=O)c1ccc(Oc2cc(C)nc(SC)n2)cc1 | 0.9 | 15 | 0.8 | 9 | -1.4
CCN1CCCC1CNC(=O)C1CCN(Cc2nc(-c3cccc(Br)c3)oc2C)CC1 (centres undefined) | 1.1 | -20 | 1.2 | -11 | .
Cc1ccc(NC(=O)c2cccc(N3C(=O)CCC3=O)c2)nc1 | 1 | -24 | 1.2 | -1 | 1.4
Cc1ccc(C(=O)Nc2oc(-c3ccccc3)cc2C#N)cc1 | 1 | 13 | 0.9 | 2 | 0.0067
O=C(Nc1cccc(-c2nnn(CC(=O)N3CCc4ccccc4C3)n2)c1)C1CCC1 | 0.5 | 84* | 0.2 | 47 | -4.4*
O=C(CSc1n[nH]c(-c2cccnc2)n1)Nc1ccccc1 | . | . | . | . | 1.1
CC1(c2nnc(-c3ccc(F)cc3)o2)CC(c2ccncc2)=NO1 (centres undefined) | . | . | . | . | 0.53
O=C(c1ccc(F)cc1)N1CCN(c2ncccn2)CC1 | 1 | 53* | 0.5 | 3 | -0.27
Cc1nnc(NC(=O)CSc2nnc(Cc3ccccc3)n2-c2ccccc2)s1 | 0.7 | 6 | 0.9 | 34 | -1.8
CCCCn1nc2cc(C(=O)NCC3CC3)ccc2c1OCC | 1.2 | 5 | 0.9 | -22 | -1.7
COc1ccc(/C=C2\N=C(SC)N(C)C2=O)cc1 | 0.6 | 52* | 0.5 | 39 | -0.76
CNC(=S)N(Cc1ccc2c(c1)OCO2)C1CC(=O)N(c2ccc(F)cc2)C1=O (centres undefined) | 0.2 | 92* | 0.1 | 76* | -4*
O=C1NCCCC1C(=O)Nc1ccccn1 (centres undefined) | 1 | 3 | 1 | 2 | -0.18
Cc1cccc(CSCCNC(=O)c2ccc(N(C)S(=O)(=O)c3ccccc3)cc2)c1 | 0.1 | 61* | 0.4 | 89* | -3.9*
c1ccc2sc(Cc3nnc4n3CCCCC4)nc2c1 | 1.1 | 16 | 0.8 | -10 | 0.23
Cc1ccccc1C(=O)N/N=C/c1ccc(OCC(=O)N2CCCCC2)cc1 | 0.8 | -1 | 1 | 24 | -0.53
N=c1sccn1CC(=O)Nc1ccccc1-c1ccccc1 | 1.2 | -14 | 1.1 | -22 | 0.43
